Compound activity deposited in PubChem by National Center for Advancing Translational Sciences (NCATS).
Shown are actives, neighbours in structure and some others; about 8.1% of the full set was active somewhere.
PINK1 modulator = changes PINK1 expression; PINK1 immunofluorescence, high-content cytometry, 24 h; Potency, µM (top dose mostly 76.6 µM), inactives show top-dose activation (PINK1 increase), most hits filed as activators; 410,000 compounds, 0.2% hits; AID 624263; active means well fitted activation curve with a large enough effect; inconclusive means small, poorly fitted or top-dose-only effect; cell line not stated here; further: % of control where 0% means no effect; nearly all actives have a fitted effect of over 65% in size
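Stable cell line treated 24 h with compounds at 5 concentrations (CCCP controls), then fixed and immunostained for PINK1 plus nuclear and cell stains; PINK1 immunofluorescence quantified by laser-scanning microplate cytometry.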
RORgamma inh = ROR gamma (mouse) transcription inhibition | P51450 | Drosophila S2 Gal4-RORgamma UAS-luciferase reporter, 20 h | Potency, µM (top dose mostly 53.6 µM), inactives show at the top dose activity change, negative = inhibition, most hits filed as inhibitors | 310,000 compounds, 5.4% hits | AID 2551; further: on the % scale 0 is the no-effect control and ±100 the full control effect; nearly all actives have a fitted effect of over 60% in size
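Luminescence from a UAS-regulated Photinus luciferase reporter in stably transfected Drosophila Schneider cells is measured; decreased signal marks ROR gamma inhibition. Fusion expression is induced by 700 uM copper sulfate for 20 hr.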
VP16 counter = Gal4-VP16 reporter inhibition counter-screen | AID 2546 | Drosophila S2 Gal4-VP16 UAS-luciferase, luminescence, 20 h | 310,000 compounds, 3.5% hits | Potency, µM (titrated, usually from 53.6 µM), for the others: top-dose activity, negative = inhibition, actives largely listed as inhibitors;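 further: Gal4-VP16 expression switched on by copper sulfate through the metallothionein promoter; on the % scale 0 is the no-effect control and ±100 the full control effect; nearly all actives have a fitted effect of over 50% in size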
Epigenetic derep = epigenetic control regulation, reporter derepression; murine LDR cells, GFP reporter derepression, 30 h; Potency, µM (doses to about 53.9 µM), for the others: top-dose GFP activation, most hits filed as activators; 280,000 compounds, 0.2% hits; AID 1865; further: % of control where 0% means no effect; nearly all actives have a fitted effect of over 60% in size
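In this reporter-derepression format, murine cells bearing a silenced integrated CMV-GFP locus incubate with test compound (30 h, 37 C), then are washed and imaged; fluorescent objects of 20–120 um count as induced cells.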
ClpP mod = qHTS Assay for Activators of ClpP; ATP-dependent Clp protease proteolytic subunit (Bacillus subtilis (strain 168)), P80244; purified B. subtilis ClpP, FRET peptide cleavage, 20 min; Potency, µM (highest dose often 57.5 µM), for the others: top-dose activity change, negative = active; 340,000 compounds, 1.9% hits; AID 651965, 2013; active means well fitted falling curve with a large enough effect; inconclusive means small, poorly fitted or top-dose-only effect; inactive means no such curve, though single readings can be large or run the other way; further: the source files actives as falling curves though it sought activators and does not explain the sign; nearly all actives have a fitted effect of over 65% in size
Target sequence (P80244 whole entry, looked up): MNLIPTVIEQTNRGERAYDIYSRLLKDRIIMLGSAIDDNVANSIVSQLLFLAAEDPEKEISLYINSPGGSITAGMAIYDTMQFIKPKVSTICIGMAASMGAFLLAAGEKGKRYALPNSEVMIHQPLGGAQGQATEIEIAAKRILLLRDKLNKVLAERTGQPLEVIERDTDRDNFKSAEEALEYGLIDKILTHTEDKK
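Buffer: 100 mM Tris/HCl pH8, 100 mM KCl, 0.05% low protease BSA, 2.5% glycerol, 0.01% Tween-20. ClpP 10 microg/mL final; 20 min RT; delta FRET normalized to ADEP and DMSO controls.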
Sfp inh = blocks B. subtilis Sfp PPTase activity; Q9F4F7; Biochemical Sfp PPTase activity, qHTS; Potency, µM, for inactives: largest response in the series, negative = inhibition, hits mostly inhibitors; 310,000 compounds, 3.5% hits; AID 1490;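 further: the enzyme is Sfp with the accession as filed and its product quenches rhodamine fluorescence; 0% = enzyme reaction without inhibitor and -100% = no enzyme wells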
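Buffer: 50 mM Hepes-Na pH 7.6, 10 mM MgCl2, 0.01% Nonidet P-40, 0.01% BSA. Enzyme 15 nM, pre-exposed to compound 15 min; substrates then added and fluorescence change tracked over 30 min.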
Starred values were filed as active, the others as inactive; ? = inconclusive; . = not tested or not shown; ! = a repeat was not active; [ ] = another dose, or the depositor's remark. Unless noted, the call rests on the fitted dose curve; in most records, active means well fitted curve in the direction sought with a large enough effect; inconclusive means small, poorly fitted or top-dose-only effect, or another doubt; inactive means no such curve, though single readings can be large; an effect the other way counts as inactive or inconclusive. Potency means the concentration at half of the fitted maximal effect.

SMILES	PINK1 modulator	RORgamma inh	VP16 counter	Epigenetic derep	ClpP mod	Sfp inh
CC(=O)c1c(C)[nH]c(C(=O)OCc2ccccc2)c1C	0.1%	13.6%	-13.9%	1.1%	.	15.6%
COc1cccc(/C=C/C(=O)OCC(=O)Nc2cccc(S(=O)(=O)N3CCCCC3)c2)c1OC	6.6%	?	-8.6%	-1.8%	28.2µM*	1.0%
Cc1ccc(S(=O)(=O)N(CC(=O)NCCc2ccc(Cl)cc2)c2ccccc2C)cc1	2.9%	.	.	-1.1%	-1.8%	.
COc1cccc(C(=O)Nc2nc(-c3ccccc3)c(-c3ccccc3)o2)c1	4.6%	2.51µM*	3.16µM*	-3.2%	-21.7%	27.3%
Cc1ccc(-n2c(-c3cccnc3)n[nH]c2=S)c(C)c1	.	?	?	-1.2%	-4.3%	6.0%
C=C(C(C)=O)C(O)/C=C/c1ccco1 (stereo unspecified)	.	-18.0%	-9.3%	-1.1%	.	-20.7%
CSc1ccc(C(=S)N2CCCC2)cc1	1.1%	-22.5%	?	.	-2.2%	50.1µM*
COc1ccc2[nH]c(=O)c(CN(C(=O)c3cccc(Cl)c3)c3ccccc3OC)cc2c1	-1.1%	.	.	2.9%	-21.9%	.
COc1nc(=O)n(C2OC(CO)C(O)C2O)cc1C (stereo unspecified)	-3.4%	.	.	.	35.5µM*	.
CCN(CC)Cc1c(O)ccc2c(=O)c(-c3ccccc3)coc12	1.2%	26.1%[1.91 µM]	8.9%	.	4.3%	0.6%
COc1cc(OC)c(OC)cc1/C=C/c1cc[n+](C)c2ccccc12	6.4%	.	.	.	-4.5%	.
O=c1c2c(nc(NCCO)n1CC1CCCCC1)-c1ccccc1CC21CCCC1	2.9%	8.9%	5.4%	-2.9%	28.2µM*	15.4%
COc1cccc(-c2nn(-c3ccccc3)cc2CO)c1	-1.2%	-17.3%	-5.9%	-1.6%	0.1%	9.1%
O=C(CCc1ccc(O)c(O)c1)N/N=C/c1cc2c(cc1[N+](=O)[O-])OCO2	1.3%	-43.0%	-7.0%	.	-0.7%	39.8µM*
CCCCC[C@H](O)/C=C/C=C\C/C=C\CCCCCCC(=O)O	.	2.9%	-2.0%	-1.1%	.	5.9%
COc1ccccc1C(=O)CC(=O)C(=O)Nc1cccc([N+](=O)[O-])c1C	7.2%	7.08µM*	12.6µM*	.	0.4%	11.7%
COc1cc(CN2CCCC(c3nc(-c4ccncc4)ncc3-c3ccccc3)C2)ccc1O (stereo unspecified)	-0.2%	.	.	.	.	.
Cc1cc(C)cc(Oc2nc3c(c(=O)n(C)c(=O)n3C)n2Cc2ccc(F)cc2)c1	1.2%	.	.	0.0%	2.5%	.
O=C(Nc1ccccn1)C1COc2ccccc2O1 (stereo unspecified)	.	-31.8%	-12.6%	-1.0%	0.2%	7.4%
COc1ccccc1OCCCOc1ccc(C)cc1Br	1.8%	-0.1%	-15.7%	0.1%	0.6%	-0.2%
COc1ccc(-c2cn3nc(N4CCCC(C(=O)Nc5cccc(OC)c5)C4)sc3n2)cc1 (stereo unspecified)	0.1%	.	.	-0.2%	-1.1%	.
COc1cccc(N2CCN(C3CC(=O)N(c4ccc(F)c(Cl)c4)C3=O)CC2)c1 (stereo unspecified)	-2.3%	23.0%	-11.6%	-1.1%	-0.1%	?
COc1ccccc1CNC(=O)CSc1ccc(C(=O)Nc2ccccc2OC)cc1[N+](=O)[O-]	7.2%	-23.1%	-5.4%	2.1%	1.2%	50.1µM*
COc1ccccc1NS(=O)(=O)c1ccc(C)c(NC(=O)NCCCl)c1	3.2%	1.1%	-1.6%	1.5%	.	89.1µM*
Cc1ccc2c(=O)cc(C(=O)Nc3ccc(S(=O)(=O)N4CCCCCC4)cc3)oc2c1	3.6%	.	.	-1.0%	-3.6%	.
CC1=NN(c2ccccc2)C(=O)C1N=Nc1ccc(C)cc1 (stereo unspecified)	.	0.2%	0.9%	0.5%	.	8.6%
COc1cc2c(cc1OC)-c1cc(=Nc3c(C)cc(C)cc3C)n(C)c(=O)n1CC2	1.4%	-3.1%	-9.9%	-0.2%	-11.5%	70.8µM*!
O=C(Nc1ccc(NC(=S)NC(=O)c2cccs2)cc1)c1ccco1	5.6%	11.2µM*	-21.8%	14.8%	-0.2%	-25.5%
